From ChEMBL document CHEMBL1961873, “Compounds: GSK PKIS; Assays: Nanosyn kinase panel” (2012) come the findings set out here.

The structures appear in SMILES notation. Values joined by “and” are separate entries in the source; they are usually repeats but may differ in a detail not shown here. Identical values can stand only once.

The test has as its target T1, Serine/threonine-protein kinase Sgk1 (Homo sapiens) (UniProt O00141).
T1 sequence (whole entry): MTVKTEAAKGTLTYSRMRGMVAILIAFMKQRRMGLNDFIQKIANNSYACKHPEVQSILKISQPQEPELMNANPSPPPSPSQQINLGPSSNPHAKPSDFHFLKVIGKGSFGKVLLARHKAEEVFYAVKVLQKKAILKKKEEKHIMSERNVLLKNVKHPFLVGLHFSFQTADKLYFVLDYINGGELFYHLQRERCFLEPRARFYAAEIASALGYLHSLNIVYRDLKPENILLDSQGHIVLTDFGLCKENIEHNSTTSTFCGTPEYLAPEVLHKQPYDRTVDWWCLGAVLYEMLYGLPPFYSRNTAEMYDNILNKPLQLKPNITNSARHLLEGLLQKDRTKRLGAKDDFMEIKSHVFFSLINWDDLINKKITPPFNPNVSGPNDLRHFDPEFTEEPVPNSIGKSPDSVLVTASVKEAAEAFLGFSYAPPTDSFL
The following applies: at 0.1 µM.
As a reminder, the inhibition is the change of the read-out against control, counted positive when it falls. On to `c1ccc(-c2n[nH]cc2-c2ccnc(-c3ccc(OCCn4ccnc4)cc3)c2)nc1`, for which the inhibition was 0.97%.

With `COc1cc(N2CCN(C(C)C)CC2)ccc1Nc1nc(Nc2cccc(F)c2C(=O)O)c2cc[nH]c2n1`, the inhibition was 0.41%.

`CS(=O)(=O)Nc1ccc(-c2cc(-c3ccccc3)cc(C(N)=O)c2N)cc1`: the inhibition is 0.87%.

As to `Nc1ncnc2occ(-c3ccc(NC(=O)Nc4cc(C(F)(F)F)ccc4F)cc3)c12`, the inhibition was 1.7% and 0.49%.

Consider `COc1cc2c(cc1Nc1nc(Nc3cccc(F)c3C(N)=O)c3cc[nH]c3n1)N(C(=O)CN1CCN(C(C)C)CC1)CC2`, for which the inhibition was -0.48%.

In the case of `CCS(=O)(=O)c1ccc(OC)c(Nc2ncc(-c3cccc(C(C)=O)c3)o2)c1`, the inhibition was determined as 0.32%.

For the molecule `CC(C)c1ccc(-c2cc(-c3c[nH]nc3-c3ccccn3)ccn2)cc1`, the inhibition was determined as 1.94%.

In the case of `O=C(O[C@H]1CN[C@H](C#Cc2cc3ncnc(Nc4ccc5c(ccn5Cc5cc(F)ccc5F)c4)c3s2)C1)N1CCOCC1`, the inhibition turned out to be 3.69%.

Take `CN(c1ccc(NC(=O)NCCN2CCOCC2)cc1)c1ccnc(Nc2ccc(CS(C)(=O)=O)cc2)n1`: the inhibition was found to be 2.3%.

Regarding `NS(=O)(=O)c1ccc(N/N=C2\C(=O)Nc3cccc(CCc4ccncc4)c32)cc1`, the inhibition came out at 1.76%.

On to `CNC(=O)c1cncc(/C=C/c2ccccc2C)c1`, for which the inhibition is 3.1%.

Consider `CN1CCC(C(=O)Nc2n[nH]c3nc(-c4ccc(O)cc4)c(Br)cc23)CC1`, for which the inhibition was 5.12% and 1.94%.

On to `COc1c(C(N)=O)cc(-c2ccc(Cl)cc2)cc1-c1ccc(S(N)(=O)=O)cc1`, for which the inhibition was 0.41%.

For `CN1CCN(Cc2ccc(-c3cc4ncnc(Nc5ccc(OCc6cccc(F)c6)c(Cl)c5)c4s3)o2)CC1`, the inhibition was 2.87% and 4.63%.

Turning to `NC(=O)c1ccc2c(-c3ccnc(NCCCO)n3)c(-c3ccc(F)cc3)nn2c1`, the inhibition is 2.62%.
